Measured values as given in the OligoGym collection.

The sequences below were run against ZMAT5 (assay: pooled miR-30 sensor sort-seq; sequence = guide strand). Details: shRNA.
Also: reference of the scale not given here.

Sequence | sensor-assay potency score (higher = more potent)
TTGTTCTGCTCATCCAGCAAGA | -0.992
TGCATCTCGGAACATGTCGTAC | -1.55
TCTCGCTCTGACATGTGGGAAA | -1.37
TACCAGACCTTCTTGGCCTTGA | 0.178
ATGTCGTACCAGACCTTCTTGG | -1.05
TCTGACATGTGGGAAAATCTGC | -0.533
TTGGAGCCAAAGTCGCACTGGC | -0.262
ATCTCGGAACATGTCGTACCAG | -1.24
TGTCGTACCAGACCTTCTTGGC | -0.415
AAAATCTGCAGTTGGAGCCAAA | -1.1

The sequences below were run against ZMYM3 in the same assay as above. Details: shRNA.

Sequence | sensor-assay potency score (higher = more potent)
TTCTGTTTGACTTCCTTTGGAC | 0.00295
TTGACCACAGATCCCATCCTGC | -0.277
AAACAGGTCACAGTCTTCCAGG | -1.1
TAGAACTTGACAGGGCAGCGGA | -0.668
TTACACAGGGTCTTGCACCAGA | 0.022
TACACTGGGATTAATGTCCAGA | -0.579
TTTGTGACACACTTGAGCGTAG | 0.22
TTGTTCAGTAGACACATCCTCA | 0.00931
TTGAGCTCAGCAGCTGAGCAGG | -1.2
TTGTACAGCAGCACACAGCCTT | -0.282
TTGGACTTCATCTCCACCTTGC | 0.519
TTGTCTGTGCTCTCCAAGGTAG | -0.839

The sequences below were run against ZNF100 in the same assay as above. Details: shRNA.

Sequence | sensor-assay potency score (higher = more potent)
TTTCCTATACAAACCCTGCTGA | -0.0321
TATTTGTACAATATTTCTCAAG | -1.35
TTCAAAATAAGACTGCACCAGA | 0.0757
TTGAATTTGAAAATGTATGAAA | -0.873
TTTGTAACTGTAAATTGTCATG | -1.22
TTAATTTGTTATCATGTTCTTT | -0.0243
TTTCTAGTATGTCTTATCTTAT | -1.12
TTTGTTATCATGTTCTTTGTGC | 0.633
TAATTTGTTATCATGTTCTTTG | -0.537
TTAGTGAGGGCTGAGGACCAGT | -0.895
TTCTCCAGTATAACTTACCTTA | -0.393

The sequences below were run against ZNF135 in the same assay as above. Details: shRNA.

Sequence | sensor-assay potency score (higher = more potent)
TTCTTCAGAGATGCCTTGCTTT | -0.404
TATTTCTTCAGAGATGCCTTGC | 0.235
TTAAGCATTCGTGACATTCATA | -1.02
TTAGAACTGACAGTTTGACTTT | -0.0207
TCTCATTTCTGGAACACTCTGC | 0.253
TTTCTCATGTGTATGATTGGGT | 0.467
TCAAACGTCACTTGCTCCGGGT | -0.579
